Results filed as inconclusive are left out. Activity calls are given as the source filed them. The call rests on the fitted dose curve; in most records, active means well fitted activation curve with a large enough effect; inconclusive means small, poorly fitted or top-dose-only effect; inactive means flat fitted curve, though single readings scatter.
Experiment: qHTS for Inhibitors of Cell Surface uPA Generation: Confirmatory Assay for Cherry-picked Compounds; on inhibition: 0% is about no effect
Conditions: cell surface uPA activity generation, qHTS confirmation; series mostly up to 115 µM; inhibition: at the top concentration
Procedure, shortened: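 RAW 264.7 cells at 4000/well, incubated overnight, then treated with compounds. After 24 h at 37 C, viability was read by ATPlite luminescence. An increase in signal indicates blocked uPA-dependent LF entry.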
Potency means the concentration at half of the fitted maximal effect.

SMILES	inhibition	Potency
O=C(/C=C/c1ccc(O)c(O)c1)O[C@@H]1C[C@](O)(C(=O)O)C[C@@H](O)[C@H]1O	-1.49% (inactive)	
CCCCn1c(C2CCCCC2)nc2cc3[nH]c(=O)c(C(C)C)nc3cc21	-3.43% (inactive)	
CCOc1ccccc1CN1CCCC(CNS(=O)(=O)c2ccc(OC)cc2)C1 (stereo not drawn)	-2.48% (inactive)	
Cc1nc2nc(C)c(NS(=O)(=O)c3ccc(Cl)cc3)c(=O)n2[nH]1	-2.34% (inactive)	
COc1cc2cc(CN(CCN3CCOCC3)C(=O)Nc3ccc(F)cc3)c(=O)[nH]c2cc1OC	-0.841% (inactive)	
Cc1ccc(Nc2cc(C)c3ccc(O)cc3n2)cc1C		6.56 µM (active)
O=C(CN1C(=O)CSCC1=O)NCc1ccc(F)cc1	-0.0415% (inactive)	
CC(/C=C1\SC(=S)N(CCCC(=O)Nc2ccc(C(=O)O)cc2)C1=O)=C\c1ccccc1	-2.46% (inactive)	
CSCC[C@H](NC(=O)[C@H](Cc1ccccc1)n1c(=O)[nH]c2ccccc2c1=O)C(=O)N1CCC[C@@H]1C(=O)O	-0.387% (inactive)	
CCn1c2ccccc2c2n[nH]c(=S)nc21	-1.42% (inactive)	
O=C(COC(=O)c1cc([N+](=O)[O-])ccc1NCCO)NCc1cccs1	-1.09% (inactive)	
NC(=O)c1ccccc1NC(=O)CC12CC3CC(CC(C3)C1)C2	-2.57% (inactive)	
Cc1cc(NC(=O)COc2cccc([N+](=O)[O-])c2)no1	-2.33% (inactive)	
CC(=O)COc1ccc2c(-c3cccc([N+](=O)[O-])c3)cc(=O)oc2c1	-3.16% (inactive)	
CC(=O)c1ccc(N=C2SCCCN2C(=O)C2CCCCC2)cc1	-2.64% (inactive)	
Cc1ccc2oc(C(=O)N(Cc3ccc(N(C)C)cc3)C3CCS(=O)(=O)C3)c(C)c2c1 (stereo not drawn)	-3.77% (inactive)	
CC(/C=C/C1(O)C(C)CC(O)CC1(C)C)OC1OC(CO)C(O)C(O)C1O (stereo not drawn)	1.24% (inactive)	
COc1ccc(C[C@@H]2OC3(C=CC(=O)C=C3)O[C@H]2Cc2ccc(OC)cc2)cc1	-3.22% (inactive)	
CCc1nnc(NC(=O)CSc2nnnn2-c2cccc(C(C)=O)c2)s1	-1.2% (inactive)	

SMILES	inhibition	Potency
COC(=O)c1c(NC(=O)c2c(OC)cccc2OC)sc2c1C(C(=O)OC)CC2 (stereo not drawn)		29.3 µM (active)
O=C(CN1CCN(Cc2ccc(Cl)cc2)C1=O)NCc1cccs1	-1.61% (inactive)	
CN(Cc1ccc(C(C)(C)C)cc1)C(=O)Cc1ccc(S(=O)(=O)N2CCOCC2)s1	-3.48% (inactive)	
CC(=O)c1c(C)n(-c2ccccc2Br)c2ccc(O)cc12	-3.45% (inactive)	
O=C1c2ccccc2[C@@H]2C[C@H](NC34CC5CC(CC(C5)C3)C4)[C@@H](O)CCN12	-0.982% (inactive)	
Cc1[nH]c(=O)[nH]c(=O)c1S(=O)(=O)N1CCCc2ccccc21	-1.5% (inactive)	
CCOC(=O)N1CCN(c2c(NCCCN3CCCCCC3)c(=O)c2=O)CC1	-2.71% (inactive)	
O=C(O)CSc1nnc(COc2ccccc2)n1-c1ccccc1	-1.25% (inactive)	
O=C(CN1CCCC1)Nc1cccc(Cl)c1Cl	1.68% (inactive)	
CC(=O)NS(=O)(=O)c1ccc(NC(=O)c2cccc(OCc3c(C)noc3C)c2)cc1	-0.123% (inactive)	
COc1ccc(OC)c(S(=O)(=O)N2CCN(Cc3ccccc3)CC2)c1	-0.0908% (inactive)	
COc1ccc(-c2sc3ccccc3c2C#CCO)cc1	-2.84% (inactive)	
O=C(Nc1cccc(-c2nn[nH]n2)c1)c1ccc(Cl)s1	-2.78% (inactive)	
COc1ccc(N(C(C)C(=O)NN=C2CCCC2)S(C)(=O)=O)cc1 (stereo not drawn)	-0.44% (inactive)	
Cn1cccc1Cc1nnc(SCC(=O)Nc2ccc3c(c2)OCCO3)n1-c1ccc(F)cc1	-1.98% (inactive)	
Cc1cc(/C=N/NC(=O)c2ccccc2F)c(C)n1-c1ccccc1	-1.81% (inactive)	
COC(=O)[C@]1(Cc2ccccc2)N[C@H](CN(C)C(=O)c2ccccc2)[C@@H]2C(=O)N(Cc3ccccc3)C(=O)[C@@H]21	3.58% (inactive)	
CC1CCCN(C(=O)c2ccc(-c3ccccc3Cl)o2)C1 (stereo not drawn)	-3.9% (inactive)	
Cc1cccn2c(CNCC(C)Oc3cccnc3)c(C(=O)N3CCOCC3)nc12 (stereo not drawn)	-1.92% (inactive)	

Source: PubChem BioAssay AID720519 (National Center for Advancing Translational Sciences (NCATS), 2013)
